Out of some 13,000 compounds screened, about 3,200 (25%) showed an effect of 50% or more. The list shows a part of the results.
tested on: P. falciparum stage V gametocytes; parameters: BacTiter-Glo ATP luminescence viability of purified stage V gametocytes in 384-well plates, per cent inhibition versus DMSO; conditions: 48 h, 5 µM; inhibitor

SMILES	% Inhibition
Nc1oc2c(CN3CCCCCC3)c(O)ccc2c(=O)c1-c1nc2ccccc2s1 [TCMDC-124554]	-27.76%
COc1cc(C(=O)NCCCN2CCN(c3cc(Cl)ccc3OC)CC2)ccc1-c1nc2cc(Cl)c(Cl)cc2[nH]1 [TCMDC-140079]	4.425%
O=C(Nc1cccc(C(F)(F)F)c1)c1cccc(S(=O)(=O)NC2CCCN(CC3CCCCC3)C2)c1 (stereo not drawn) [TCMDC-132769]	-38.48%
Cn1ccnc1CNC(=O)c1ccc(-c2cccc(-c3nc4cc(F)ccc4[nH]3)c2)cc1 [TCMDC-132354]	-5.334%
CCCNC(=O)c1ccc(N2CCC(c3ccccc3C)CC2)nc1 [TCMDC-134583]	17.76%
CC(=O)c1ccc(NC(=O)Nc2ccc(N(C)c3ccnc(NC4CC4)n3)cc2)cc1 [TCMDC-138767]	82.68%
O=C(NCCCCN1CCC(c2ccc3c(c2OCCCO)CCCC3)CC1)c1ccc(-c2ccc(C(F)(F)F)cc2)c(CO)c1 [TCMDC-138741]	72.16%
Cc1nc2nc(N)nc(N)c2c(C)c1Cc1ccccc1 [TCMDC-137670]	-13.55%
CC(=O)Nc1ccc(C(=O)Nc2cccc(-c3ccc(-c4nc5ccccc5[nH]4)s3)c2)cn1 [TCMDC-136821]	24.61%
CN(C)C(=O)O[C@@H]1CN[C@H](C#Cc2cc3ncnc(Nc4ccc5c(cnn5Cc5cccc(F)c5)c4)c3s2)C1 [TCMDC-135233]	25.46%
Cc1cccc(C(=O)Nc2ccc(N3CCCN(Cc4cccc(O)c4)CC3)cc2)c1 [TCMDC-134958]	-89.08%
O=C(NC1CC1c1ccccc1)N(CCCn1ccnc1)Cc1csc(-c2ccc(CNCc3ccccc3)cc2)n1 (stereo not drawn) [TCMDC-141644]	86.73%
OC(CNc1ccnc(Nc2cccc(CCN3CCOCC3)c2)n1)c1ccccc1 (stereo not drawn) [TCMDC-136463]	12.7%
CNC(=O)c1ccc2[nH]cc(C3CCN(CC4CCC(NC(=O)/C=C/c5ccccc5Cl)CC4)CC3)c2c1 (stereo not drawn) [TCMDC-139978]	-4.902%
CC(=O)Nc1csc(-c2cnc(/C=C(\C)C[C@@H]3OC[C@H](C[C@@H]4O[C@H]4[C@@H](C)[C@H](C)O)[C@@H](O)[C@H]3O)o2)c1 [TCMDC-131575]	0.669%
CCOc1cc(CC)ccc1C1CCN(CCCCNC(=O)c2ccc(NC(=O)c3ccc(Cl)cc3)cc2)CC1 [TCMDC-138317]	61.4%
COc1cccc(C(=O)Nc2sc3c(c2C(N)=O)CCCC3)c1OC [TCMDC-123542]	-31.1%
CCCN1CCN(CC(O)CNC(=O)Nc2ccc(Br)cc2)CC1 (stereo not drawn) [TCMDC-134638]	9.49%
CCOc1cc2c(cc1OCC)C(c1cc(OC)c(O)cc1Cl)NCC2 (stereo not drawn) [TCMDC-124488]	-19.03%
O=C(Nc1ccc(-c2ccccc2)cc1)Nc1cccc(Cn2ncc(N3CCCNCC3)c(Cl)c2=O)c1 [TCMDC-141923]	12.88%
COc1cc(-c2ccccc2)ccc1C(=O)Nc1ccc2c(c1)N(C)CCC2 [TCMDC-141219]	-85.17%
N#Cc1ccc(N2CCN(Cc3cccc(-c4cccc(-c5nc6cc(C(F)(F)F)ccc6[nH]5)c4)c3)CC2)nc1.O=C(O)C(F)(F)F [TCMDC-133117]	-5.62%
O=C(CN1CCCC1)Nc1cccc(C(=O)Nc2cccc(C(F)(F)F)c2)c1 [TCMDC-124512]	78.8%
OC(c1ccccc1)C1CN(Cc2ccccc2)CCC1(O)c1ccccc1 (stereo not drawn) [TCMDC-125518]	-9.589%
COc1cc(Cc2cnc(N)nc2N)cc(OCCCOc2ccccc2)c1OC [TCMDC-137687]	38.19%
CC(C)CNCc1cccc(-c2ccccc2CNC2CCN(Cc3ccccc3)CC2)c1 [TCMDC-140469]	76.18%

SMILES	% Inhibition
CC1CCCCN1CCCNC(=O)c1cccc(-c2cc3cc(Cl)c(Cl)cc3[nH]2)c1 (stereo not drawn) [TCMDC-141291]	-28.41%
CC(C)CNCc1ccc(-c2ccc(CN(CCCN3CCN(C)CC3)C(=O)/C=C/c3ccccc3)cc2)cc1 [TCMDC-140546]	104.5%
Cc1cc(NC(=O)c2ccco2)ccc1OC1CCN(Cc2ccc(C#N)cc2)CC1 [TCMDC-133956]	24.43%
O=C(Nc1ccc(Cl)c(-c2nc3ccccc3[nH]2)c1)c1ccc(-c2ccc(Cl)cc2)o1 [TCMDC-125599]	-11.96%
CCOc1cc(C2C(C(=O)OC(C)C)=C(C)NC3=C2C(=O)CC(c2ccc(Cl)cc2)C3)ccc1OC(C)=O (stereo not drawn) [TCMDC-125628]	-56.66%
COc1ccc(N2CCN(CCCCNC(=O)c3ccc(NC(=O)c4ccc(C(F)(F)F)cc4)cc3)CC2)c(OC)c1 [TCMDC-138132]	-49.13%
O=C(NCc1cccc(F)c1)c1ccc(O)c(-c2cc(Cl)cc(Cl)c2)c1 [TCMDC-140157]	-3.983%
CC(C)(C)c1ccc(C(=O)Nc2ccc(NC(=O)c3ccc([N+](=O)[O-])o3)cc2)cc1 [TCMDC-123733]	-4.108%
CC(C)CNCc1ccc(-c2ccc(CNC3CCN(Cc4ccccc4)CC3)cc2)cc1 [TCMDC-140488]	73.02%
Cc1ccc(C(=O)Cn2nc(-c3ccc(C)c(S(=O)(=O)N4CCCC4)c3)ccc2=O)cc1 [TCMDC-124704]	-26.21%
Cc1cccc2[nH]c(-c3cccc(-c4ccc(NC(=O)CN5CCN(C)CC5)cc4)c3)nc12 [TCMDC-136983]	81.12%
Cn1cncc1-c1ccc2ncnc(Nc3ccc(OCc4ccccc4)cc3)c2c1 [TCMDC-137504]	-32.31%
Cc1cc(-c2ccc(CNC3Cc4ccccc4C3)cc2)ccc1S(=O)(=O)NCCN1CCCC1 [TCMDC-132243]	88.03%
CCNc1cc(C(=O)N[C@@H](Cc2ccccc2)[C@H](O)CNC(C)Cc2cccc(Cl)c2)cc(N2CCCCS2(=O)=O)c1 (stereo partly drawn) [TCMDC-135412]	76.43%
CC(C)c1ccc(NC(=O)Nc2ccc(CCNCCCc3ccccc3)cc2)cc1 [TCMDC-140707]	4.807%
NC1CCN(Cc2ccc(-c3ccc(-c4nc5cc(F)ccc5[nH]4)cc3)cc2)C1 (stereo not drawn) [TCMDC-133872]	102.5%
NS(=O)(=O)Cc1cccc(-c2ccnc3ccc(-c4cccc(S(N)(=O)=O)c4)cc23)c1 [TCMDC-134159]	58.63%
Cc1cccc2[nH]c(-c3ccc(-c4cccc(NC(=O)Nc5ccsc5)c4)cc3)nc12 [TCMDC-133217]	-11.37%
Cc1nnc(-c2cccc(Nc3ccnc4cc(-c5nccs5)ccc34)c2)o1 [TCMDC-138335]	93.46%
CCOC(=O)c1ccc(-n2c(C)cc(C=C3SC(=Nc4ccccc4)N(C4CCCC4)C3=O)c2C)cc1 [TCMDC-125697]	-3.505%
C#CCNCc1ccc(-c2ccc(-c3nc4cc(C(F)(F)F)ccc4[nH]3)s2)cc1.O=C(O)C(F)(F)F [TCMDC-132805]	-48.9%
O=C(Nc1ccc(OC2CCN(Cc3ccc(F)cc3)C2)c(Cl)c1)c1ccccc1 (stereo not drawn) [TCMDC-133762]	42.11%
CC[C@H](NC(=O)c1c(CCCN2CCN(c3ccccc3)CC2)c(-c2ccccc2)nc2cc(O)ccc12)c1ccccc1 [TCMDC-139302]	9.444%
CN(c1ccccc1)c1ccnc(/N=C(\N)Nc2ccc(Cl)cc2)n1 [TCMDC-138941]	49.31%
Cc1cccc(Nc2nc(C)cc(N3CCCN(CC4CCCCC4)CC3)n2)c1 [TCMDC-137025]	-12.77%
CCCCNC(=O)C1CCCN(C(=O)c2ccc(O)c(-c3ccc(Cl)c(Cl)c3)c2)C1 (stereo not drawn) [TCMDC-140887]	-1.062%

SMILES	% Inhibition
Clc1ccc(-c2ccc(C=NNc3nc(Nc4ccccc4)nc(Nc4ccccc4)n3)o2)cc1Cl [TCMDC-124152]	3.438%
CN1CCN(CCCNCc2ccc(Nc3nccc(Nc4ccc(Oc5ccccc5)cc4)n3)cc2)CC1 [TCMDC-138621]	88.79%
Nc1nc(N)c2cc(CNc3ccc(Cl)c(Cl)c3)ccc2n1 [TCMDC-141974]	-49.67%
CC(C)c1ccc(C=CC(=O)N2CCC(CCN3CCC(c4c[nH]c5ccccc45)CC3)CC2)cc1 [TCMDC-139942]	110.7%
Cc1[nH]c(C)c(-c2ccc(OCCn3cnc(Cl)c3Cl)cc2)c(=O)c1Br [TCMDC-134570]	-18.53%
O=C(Nc1cccc(F)c1)c1ccc(C(=O)NC2CCN(CC3CCCCC3)C2)cc1 (stereo not drawn) [TCMDC-136741]	0.01446%
COCCN1CCN(Cc2ccc(-c3ccc(-c4nc5c(C)cccc5[nH]4)s3)cc2)CC1 [TCMDC-133021]	2.979%
O=[N+]([O-])c1ccc(C=NO)nc1 [TCMDC-131967]	114.3%
Fc1ccc2nc(-c3ccc(-c4ccc(CN5CCCCC5)cc4)s3)[nH]c2c1 [TCMDC-133897]	-55.88%
C=CCNc1cc(-c2ccccn2)nc(-c2ccccn2)n1 [TCMDC-123787]	23.88%
Cc1ccccc1C1CCN(c2ccc(C(=O)NC3CC3)cn2)CC1 [TCMDC-134592]	24.07%
O=C(/C=C/c1ccc(Cl)c(Cl)c1)NCCCCCN1CCCN(C(=O)Nc2cc(F)cc(F)c2)CC1 [TCMDC-135751]	-53.24%
Oc1ccccc1CNCc1ccc(-c2cnc(N3CCCC(c4ccccc4)C3)nc2)cc1 (stereo not drawn) [TCMDC-133768]	-9.076%
Cc1cc(O)c(CNC2CCCCC2)cc1C [TCMDC-137589]	-0.1252%
CCOc1ccc2nc(C)cc(NN=Cc3ccccc3F)c2c1 [TCMDC-142092]	61.8%
O=[N+]([O-])c1cc(/C=N/Nc2nc3nonc3nc2Nc2ccc(F)cc2)c(Cl)cc1Cl [TCMDC-124221]	-26.03%
O=C(Nc1ccc(Cl)cc1)c1cccc(CN2CCCN(Cc3cccc(O)c3)CC2)c1 [TCMDC-135963]	-7.455%
CC(C)(C)C/C=C\c1ccc(C(=O)NCC2CC2)cc1 [TCMDC-138516]	17.43%
Cn1cncc1C(=O)Nc1cccc(-c2cccc(-c3nc4ccc(F)cc4[nH]3)c2)c1 [TCMDC-137058]	82.61%
O=C(O)C(F)(F)F.c1cc(-c2ccc(CNCCCN3CCOCC3)cc2)cc(-c2nc3ccccc3[nH]2)c1 [TCMDC-132548]	54.17%
CCCCc1cc(NCC)nc(Nc2ccc(F)cc2)n1 [TCMDC-134009]	8.286%
Cc1cc(CNC(=O)[C@H](CC2CCCCC2)Nc2ccc(C#N)c3ccccc23)c(C(F)(F)F)o1 [TCMDC-136628]	-91.12%
CCCc1ccc(NC(=O)c2cccc(CN3CCCN(Cc4cccc(O)c4)CC3)c2)cc1 [TCMDC-135978]	12.81%
Cc1cc(OCCCn2ccnc2)ccc1-c1csc(NC(N)=NCc2ccccc2)n1 [TCMDC-138931]	31.69%
Nc1ccc(-c2nc3c(ccc4ccccc43)[nH]2)cc1 [TCMDC-124395]	24.31%
Cc1nc2c(=O)sc3ccccc3c2n1Cc1ccccc1 [TCMDC-125754]	-11.8%

Source: publication PMC4552634, “A New Set of Chemical Starting Points with Plasmodium falciparum Transmission-Blocking Potential for Antimalarial Drug Discovery” (PLoS ONE, 2015)
